This note sets out measurements from PubChem BioAssay (NCATS).

Records with an inconclusive call do not appear. Entries that show only a call come without a potency. Active and inactive are the calls of the source. Unless noted, calls follow the shape of the dose curve; as a rule, active = well fitted curve in the direction sought with a large enough effect; inconclusive = small, poorly fitted or top-dose-only effect, or another doubt; inactive = no such curve, though single readings can be large; an effect the other way counts as inactive or inconclusive.

The target of experiment [1] is Calcium and integrin-binding protein 1 (Homo sapiens) (UniProt Q99828). Put plainly: Primary qHTS for Identification of Calcium Integrin Binding Protein 1 (CIB1) Competitor (AID 1508620). Also: potency is read from the fitted curve at half-maximal effect. As to conditions: CIB1-GST / FITC-alphaIIb peptide fluorescence polarization; series mostly up to 114 µM. The essentials:
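Fluorescence polarization competition: CIB1-GST (1 uM final) preincubated with compound 15 min at room temperature, then FITC-labeled alphaIIb peptide (100 nM final) added for another 15 min. Polarization read at Ex 480/Em 540.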
Background: Quantitative high-throughput screening tests each substance at several concentrations.

Experiment [2] addresses Cytochrome P450 2D6 (Homo sapiens) (UniProt P10635). Description: Cytochrome P450 family 2 subfamily D member 6 (CYP2D6) small molecule antagonists: luciferase biochemical (cell-free) qHTS assay (AID 1645840; active = well fitted curve in the direction sought with a large enough effect in the repeat runs; an effect the other way counts as inactive or inconclusive; also: nearly all actives have a fitted effect of over 55% in size; also: potency is read from the fitted curve at half-maximal effect). As to conditions: P450-Glo CYP2D6 enzyme, luciferin luminescence, 1 h; series mostly up to 57.4 µM. Put shortly:
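P450-Glo CYP2D6 system: proluciferin substrate converted by enzyme to luciferin, read by luminescence proportional to activity. Enzyme-substrate mix with compound 10 min at room temperature, then NADPH regeneration 1 h before detection reagent.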

Experiment [3] in a line: Primary qHTS for small molecule stabilizers of the endoplasmic reticulum resident proteome: Secreted ER Calcium Modulated Protein (SERCaMP) assay (AID 1508630). The note with it: SH-SY5Y GLuc-SERCaMP (Gaussia luciferase released on ER calcium loss) secretion, thapsigargin, luminescence; series mostly up to 38.4 µM. The essentials:
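The SH-SY5Y reporter protocol was run at 3 concentrations up to 38.3 uM (primary) or 11 concentrations (follow-up): 16 h compound, 100 nM thapsigargin for 4 h, then extracellular luciferase luminescence.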

Sequence of Cytochrome P450 2D6 (Homo sapiens) (P10635 whole entry, looked up): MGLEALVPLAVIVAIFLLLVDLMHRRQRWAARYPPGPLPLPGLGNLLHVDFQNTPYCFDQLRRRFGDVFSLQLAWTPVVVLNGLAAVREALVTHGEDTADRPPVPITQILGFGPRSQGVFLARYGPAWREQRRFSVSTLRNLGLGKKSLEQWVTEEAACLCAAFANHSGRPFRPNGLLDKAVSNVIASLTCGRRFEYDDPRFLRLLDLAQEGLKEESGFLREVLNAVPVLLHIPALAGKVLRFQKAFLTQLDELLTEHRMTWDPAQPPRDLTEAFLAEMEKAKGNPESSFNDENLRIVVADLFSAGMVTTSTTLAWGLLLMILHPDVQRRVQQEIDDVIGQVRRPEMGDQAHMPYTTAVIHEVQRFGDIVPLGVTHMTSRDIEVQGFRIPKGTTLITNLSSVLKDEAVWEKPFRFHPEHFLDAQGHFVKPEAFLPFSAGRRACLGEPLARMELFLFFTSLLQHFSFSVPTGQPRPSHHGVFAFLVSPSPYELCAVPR
Sequence of Calcium and integrin-binding protein 1 (Homo sapiens) (Q99828 whole entry, looked up): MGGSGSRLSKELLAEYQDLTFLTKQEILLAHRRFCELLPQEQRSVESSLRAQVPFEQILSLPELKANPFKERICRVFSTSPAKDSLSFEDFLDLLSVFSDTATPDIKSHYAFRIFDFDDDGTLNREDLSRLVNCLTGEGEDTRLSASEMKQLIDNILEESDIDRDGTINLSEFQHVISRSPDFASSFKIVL

In the case of `C[C@@H]1CCCN1CCc1cc2cc(-c3ccc(C#N)cc3)ccc2o1`, the Potency entry in experiment [1] was “inactive”. The Potency in experiment [2] is 13.5 µM (active).

Take `CC(C)(Cc1ccccc1)NCC(O)c1ccc(O)c(NS(C)(=O)=O)c1` (centres undefined): in experiment [1], the Potency entry was “inactive”. In addition, the Potency in experiment [2] is 3.79 µM (active).

Take `C=C(C)C1CC(O)C(C)C12CC(O)C1(C)OC1C2O` (centres undefined): the Potency result in experiment [1] is “inactive”.

In the case of `O=C(Nc1ccc(C(F)(F)F)cn1)N1CCN(c2ncccc2C(F)(F)F)CC1`, the Potency entry in experiment [1] and in experiment [2] was “inactive” each time.

As for `CCc1ccccc1OC[C@@H](O)CN[C@H]1CCCc2ccccc21`, the Potency entry in experiment [1] was “inactive”. For the same molecule, in experiment [3], the result was inactive. In experiment [2], the Potency is 0.477 µM (active).

As for `Oc1ccc(-c2cnc3ccc(NCc4ccco4)nn23)cc1`, the Potency result in experiment [1] was “inactive”. The Potency in experiment [2] was 1.69 µM (active).

As to `O=C(NCc1ccc(OC(F)(F)F)cc1)C1c2c(F)cccc2C(=O)N1CCc1ccccn1` (centres undefined), the Potency entry in experiment [1] is “inactive”. Moreover, in experiment [2], the Potency is 10.7 µM (active).

For `COc1c(F)cccc1C(=O)N1C[C@@H](C)CC[C@H]1CNc1ccc(Br)cn1`, the Potency result in experiment [1] was “inactive”.

As to `O=C(Nc1cccnn1)N1CCN(c2nccc(-c3ccc(F)c(F)c3)n2)CC1`, the Potency result in experiment [1] and in experiment [2] was “inactive” in each case.

For `C/C=C(\C)C(=O)OC1C[C@@]2(COC(C)=O)O[C@H]2/C=C\[C@@]2(C)O[C@@H]2[C@H]2OC(=O)C(COC(C)=O)=C12` (some centres undefined), in experiment [1], the Potency entry is “inactive”.

`CCC[C@H](N[C@H]1CCc2cc(F)cc(F)c2C1)C(=O)Nc1cn(C(C)(C)CNCC(C)(C)C)cn1`: the Potency result in experiment [1] and in experiment [2] was “inactive” in each case.

For `NC(=O)c1cnc(N[C@@H]2CCCC[C@@H]2N)nc1Nc1cccc(-n2nccn2)c1`, in experiment [1], the Potency result was “inactive”.

`CNC(=O)COC(=O)N1CCC(CCc2ccc(Cl)cc2)CC1`: the Potency result in experiment [1] is “inactive”.

Turning to `O=C(Nc1ccc(C(O)(C(F)(F)F)C(F)(F)F)cc1)c1ccc(C(F)(F)F)cc1`, the Potency result in experiment [1] was “inactive”. Further, in experiment [2], the Potency is 19 µM (active).

Take `O=C(NCC1(c2nc(-c3ccccc3)cs2)CCOCC1)c1cccc(-c2noc(C(F)(F)F)n2)c1`: the Potency entry in experiment [1] and in experiment [2] was “inactive” in each case.

In the case of `O=C(N[C@H](Cc1cscn1)C(=O)N[C@@H](CC1CCCCC1)[C@@H](O)[C@@H](O)C1CC1)c1nc2ccccc2[nH]1`, the Potency entry in experiment [1] is “inactive”. Also, the Potency in experiment [2] is 19 µM (active).

As to `COc1ccc(CCCN2CCC(COC(c3ccccc3)c3ccccc3)CC2)cc1`, the Potency result in experiment [1] was “inactive”. Besides, in experiment [2], the Potency is 0.0535 µM (active).

On to `CC(C)(O)/C=C/C(=O)[C@](C)(O)[C@H]1[C@H](O)C[C@@]2(C)[C@@H]3CC=C4[C@@H](C[C@H](O[C@@H]5O[C@H](CO)[C@@H](O)[C@H](O)[C@H]5O)C(=O)C4(C)C)[C@]3(C)C(=O)C[C@]12C`, for which the Potency entry in experiment [1] was “inactive”.

Regarding `Cc1ccc(S(=O)(=O)NCc2ccc(C(=O)NCCN(Cc3ccccc3)C(C)C)cc2)cc1`, the Potency result in experiment [1] is “inactive”. In experiment [2], the Potency was 12 µM (active).

For `CC(C)(C)c1ccc2c(c1)CC[C@H]2NC(=O)Nc1cccc2[nH]ncc12`, the Potency entry in experiment [1] and in experiment [2] was “inactive” throughout.

`Cc1cc(NC(=O)NCCN2CCC(O)(Cc3ccccc3)CC2)c2ccccc2n1`: in experiment [1], the Potency result is “inactive”. Moreover, the Potency in experiment [2] was 8.49 µM (active).

For `C[C@H]1[C@H](/C=C/c2ccc(-c3ccccc3C#N)cn2)[C@@H]2[C@@H](C)OC(=O)[C@@H]2C[C@@H]1C`, the Potency result in experiment [1] and in experiment [2] was “inactive” in each case.

For the molecule `CCCC(CCC)C(=O)NCc1ccc2c(cnn2-c2ccccc2OC)c1`, the Potency entry in experiment [1] was “inactive”. Moreover, the Potency in experiment [2] was 13.5 µM (active).

In the case of `CC(C)(N)c1ncc(-c2ccc(OC(F)(F)F)cc2)[nH]1`, the Potency result in experiment [1] is “inactive”. Moreover, in experiment [2], the Potency is 23.9 µM (active).

As to `CN1CCN(c2ccc(OC(F)(F)F)c(Nc3ncc4c(n3)-c3c(c(C(N)=O)nn3CCO)CC4)c2)CC1`, the Potency entry in experiment [1] and in experiment [2] was “inactive” throughout.

As to `O=C(Nc1cccnc1)c1cc(-c2ccnc(F)c2)ccc1OCc1ccccc1`, the Potency entry in experiment [1] and in experiment [2] was “inactive” throughout.

In the case of `COc1ccc(-c2cc3onc(-c4ccncc4)c3c(=O)n2C)cc1`, in experiment [1], the Potency entry is “inactive”. In experiment [2], the Potency is 9.52 µM (active).

`O=S(=O)(c1ccc(Cl)cc1)N1CCN(c2ccnc3cc(Cl)ccc23)CC1`: the Potency entry in experiment [1] is “inactive”. The Potency in experiment [2] is 8.49 µM (active).

As to `COc1c(C)cnc(Cn2cc(C#CCC(C)(C)O)c3c(Cl)nc(N)nc32)c1C`, the Potency result in experiment [1] and in experiment [2] was “inactive” in each case.

`O=C(NCCCc1ccccc1)C1CCC(CNS(=O)(=O)c2cccc3nsnc23)CC1` (centres undefined): in experiment [1], the Potency result is “inactive”. Further, the Potency in experiment [2] is 10.7 µM (active).

Turning to `CNCCCC1(c2ccccc2)OC(C)(C)c2ccccc21` (centres undefined), the Potency entry in experiment [1] was “inactive”. Also, the Potency in experiment [2] is 6.74 µM (active).

`COc1ccc(-c2csc(NC(=O)[C@H]3CCCCN3S(=O)(=O)c3ccc(C)cc3)n2)cc1`: the Potency result in experiment [1] and in experiment [2] was “inactive” each time.

Regarding `N#Cc1ccc(COc2ccc(-c3cccc4nc(NC(=O)C5CC5)nn34)cc2)cn1`, the Potency entry in experiment [1] and in experiment [2] was “inactive” each time.

`Cc1ccc(S(=O)(=O)N2CCC[C@H]2c2ccc(F)cc2)cc1`: the Potency entry in experiment [1] and in experiment [2] was “inactive” each time.

On to `COC(=O)c1ccc2c(c1)[nH]c1ncnc(NCCCN3CCCCC3)c12`, for which the Potency result in experiment [1] and in experiment [2] was “inactive” throughout.

Consider `NC(=O)c1cnc(N[C@@H]2CCCC[C@H]2N)nc1Nc1cccc(-n2nccn2)c1`, for which the Potency entry in experiment [1] is “inactive”. Also, the Potency in experiment [2] was 19 µM (active).

With `O=C(Nc1ccc(Cl)cc1)Nc1cccc(-c2cccc(N3CCCC3)n2)c1`, the Potency result in experiment [1] was “inactive”. Moreover, the Potency in experiment [2] is 6.74 µM (active).

Turning to `O=C(NCCN1CCC(n2c(=O)[nH]c3ccccc32)CC1)c1ccc2ccccc2c1`, in experiment [1], the Potency entry was “inactive”. Moreover, the Potency in experiment [2] is 12 µM (active).

`CCC(CC)C(c1ccc(Nc2nc3ccccc3s2)cc1)n1cncn1` (centres undefined): the Potency entry in experiment [1] is “inactive”. Moreover, the Potency in experiment [2] is 2.39 µM (active).

For the molecule `CC1=C(C(=O)OC2CCCCC2)C(c2ccc([N+](=O)[O-])cc2)C2=C(CC(C)(C)CC2=O)N1` (centres undefined), the Potency in experiment [1] is 17.8 µM (active); in experiment [2], 21.3 µM (active).

In the case of `CCc1ccc(-c2nc(CSCC(=O)NCCc3ccccc3)c(C)o2)cc1`, the Potency result in experiment [1] is “inactive”. Moreover, the Potency in experiment [2] is 15.1 µM (active).

Turning to `CC(=O)N1CCN(CCOc2ccc(C3CCN(C4=Nn5c(nnc5C(F)(F)F)CC4)CC3)cc2)CC1`, the Potency result in experiment [1] and in experiment [2] was “inactive” each time.

For `O=C(CSc1nc2ccccc2c(=O)n1-c1ccccc1)Nc1ccc2c(c1)CCC2`, the Potency entry in experiment [1] and in experiment [2] was “inactive” in each case.

Regarding `O=[N+]([O-])c1cn2c(n1)OC[C@@H](OCc1ccc(-c3ccc(OC(F)(F)F)cc3)nc1)C2`, the Potency entry in experiment [1] and in experiment [2] was “inactive” in each case.

As to `CCCc1cc(C)[nH]c(=O)c1CNC(=O)c1cc(-c2ccnc(N3CCN(C)CC3)c2)cc2c1cnn2C(C)C`, in experiment [1], the Potency result was “inactive”. The Potency in experiment [2] was 23.9 µM (active).

In the case of `O=c1nc(-c2ccccn2)sc2ccccc12`, the Potency in experiment [1] was 28.2 µM (active). The Potency result in experiment [2] is “inactive”.

For the molecule `CC(C)CCNc1ncccc1C(=O)N1CCN(Cc2ccccc2)CC1`, in experiment [1], the Potency entry is “inactive”. Further, the Potency in experiment [2] is 5.35 µM (active).

Consider `COc1cc(C(=O)NC(=S)Nc2cccc(NC(=O)c3ccccc3)c2)cc(OC)c1OC`, for which the Potency entry in experiment [1] and in experiment [2] was “inactive” throughout.

Take `CCCCNc1ncc2c(-c3ccc(S(=O)(=O)N4CCOCC4)cc3)nn(C3CCC(O)CC3)c2n1` (centres undefined): the Potency result in experiment [1] and in experiment [2] was “inactive” in each case.

`Cc1ccc(NC(=O)C(C)C)cc1C1CCN(Cc2ccc(Oc3ccc(F)c(F)c3)cc2)CC1`: the Potency result in experiment [1] was “inactive”. For the same molecule, the Potency in experiment [2] is 5.35 µM (active).

For the molecule `COc1cc2c(cc1OCCCN1CCCC1)N=C(N)C21CCC1`, in experiment [1], the Potency entry was “inactive”. Also, in experiment [2], the Potency was 23.9 µM (active).

As for `Cc1cn2c(n1)Cc1ccc(Cl)cc1C(c1ccc(N)cc1)=N2`, in experiment [1], the Potency entry was “inactive”. The Potency in experiment [2] was 16.9 µM (active).

On to `NC(N)=NC(=O)c1cnn(-c2cccc3ncccc23)c1C1CC1`, for which the Potency entry in experiment [1] and in experiment [2] was “inactive” throughout.

Regarding `C=CC(=O)N1CC(N2CCN(C(=O)CNc3cc(C4CC4)c(Cl)cc3O)CC2)C1`, the Potency entry in experiment [1] and in experiment [2] was “inactive” in each case.

On to `CC(C)NC(=O)COc1cccc(-c2nc(Nc3ccc4[nH]ncc4c3)c3ccccc3n2)c1`, for which, in experiment [1], the Potency result was “inactive”. For the same molecule, the Potency in experiment [2] is 2.68 µM (active).

Take `COC(=O)c1ccc(N2CCN(C)CC2)c(NC(=O)c2cccc(OC)c2)c1`: in experiment [1], the Potency result was “inactive”. The Potency in experiment [2] was 6.01 µM (active).

For `Cc1cc(N2CCOCC2)ccc1Nc1nc(NC2CCCCC2)c2[nH]cnc2n1`, the Potency result in experiment [1] and in experiment [2] was “inactive” each time.
